{"source": "PubChem BioAssay (Tox21)", "note": "Results filed as inconclusive are left out. Entries that show only a call come without a potency. Active and inactive are the calls of the source. Calls come from the whole dose curve."}
{"assay": "p53 small molecule agonists, cell-based qHTS assay with human liver microsomes: qHTS cell viability counter screen (AID 1963579); note: nearly all actives have a fitted effect of over 45% in size", "conditions": "p53RE-bla HCT-116 viability, ATP luminescence, 16 h, HLM; series mostly up to 66 µM", "from_the_text": "National Center for Advancing Translational Sciences [NCATS]\nDivision of Preclinical Innovation [DPI]\nU.S. Environmental Protection Agency [EPA]\nNational Institutes of Environmental Health Sciences [NIEHS]\nNational Toxicology Program [NTP]\nU.S. Food and Drug Administration [FDA]\np53, a tumor suppressor protein, is activated following cellular insult, including DNA damage and other cellular stresses. The activation of p53 regulates cell fate by inducing DNA repair, cell cycle arrest, apoptosis, or cellular senescence. The activation of p53, therefore, is a good indicator of DNA damage and other cellular stresses. […] The activation of the reporter gene under culture conditions can be detected by fluorescence intensity. This cell line was used to screen the Tox21 10K compound library in the condition of presence of human liver microsomes and to identify agonists that activate the p53 signaling pathway after in vitro metabolic activation (Ooka et al., Archive of Toxicology 96:1975-1987, 2022).\nTox21 Assay Protocol Summary:\nThe p53RE-bla cells were dispensed at 4,000cells/3ul/well in 1536-well black-clear bottom plates. After the assay plates were incubated at 37 C, 5% CO2 incubator for 5 hours, 23 nL of compounds dissolved in DMSO, positive controls or DMSO only was transferred to the assay plate. Following compound addition, 3 uL of human liver microsomes (XenoTech, Kansas City, KS) at final concentration of 0.5 mg/mL and 1uL of B-Nicotinamide adenine dinucleotide 2'-phosphate (NADPH) at final concentration of 0.5 mg/mL were transferred to the assay plate. The plates were incubated at 37 C for 16 hours. 1 uL of LiveBLAzer detection mixture was added to each well and the plates were incubated at room temperature in the dark for 2 h. Fluorescence intensity at 460 and 530 nm emission and 405 nm excitation were measured by an Envision plate reader. For cell viability readout that measures cytotoxicity, 4 ul/well of CellTiter-Glo reagent was added into the assay plates using a Flying Reagent Dispenser. After 30 min incubation at room temperature, the luminescence intensity in the plates was measured using a ViewLux plate reader."}
{"smiles": "Cc1cc(C)c(S(=O)(=O)O)cc1N=Nc1cc(S(=O)(=O)O)c2ccccc2c1O", "Potency": "inactive"}
{"smiles": "FC(F)(F)/C(=N\\OCC1OCCO1)c1ccc(Cl)cc1", "Potency": "inactive"}
{"smiles": "COC(=O)c1ccc(C(=O)OC)cc1", "Potency": "inactive"}
{"smiles": "CC/C=C\\CC1=C(C)CCC1=O", "Potency": "inactive"}
{"smiles": "c1ccc(CCc2ccccc2)cc1", "Potency": "inactive"}
{"smiles": "COc1cc2c(Nc3ccc(Br)cc3F)ncnc2cc1OCC1CCN(C)CC1", "Potency": "inactive"}
{"smiles": "CCOC(=O)O[C@]1(C(=O)OCCl)CC[C@H]2[C@@H]3CCC4=CC(=O)C=C[C@]4(C)[C@H]3[C@@H](O)C[C@@]21C", "Potency": "inactive"}
{"smiles": "O=C1OC(=O)c2c(Cl)c(Cl)c(Cl)c(Cl)c21", "Potency": "inactive"}
{"smiles": "CC(C)CCCCCOC(=O)CS", "Potency": "inactive"}
{"smiles": "NC/C=C/C(=O)O", "Potency": "inactive"}
{"smiles": "CCCCCCCCSCC", "Potency": "inactive"}
{"smiles": "C#CC(O)CCC", "note": "(stereo not given)", "Potency": "inactive"}
{"smiles": "CCc1ccc(C)nc1", "Potency": "inactive"}
{"smiles": "O=C(O)c1ccccc1-n1cc(C(=O)O)c(=O)c2cc(Nc3c(F)cc(F)cc3Cl)c(Cl)cc21", "Potency": "inactive"}
{"smiles": "O=S(O)CO", "Potency": "inactive"}
{"smiles": "CN(C)c1cccc(O)c1", "Potency": "inactive"}
{"smiles": "CCCCOC(=O)[C@H](C)O", "Potency": "inactive"}
{"smiles": "CC(C)=CCCC(C)CCOC(=O)C(C)C", "note": "(stereo not given)", "Potency": "inactive"}
{"smiles": "CC(C)(C)c1nnc(NS(=O)(=O)c2ccc(N)cc2)s1", "Potency": "inactive"}
{"smiles": "CC(=O)OCC(=O)[C@@]1(O)CC[C@H]2[C@@H]3CCC4=CC(=O)C=C[C@]4(C)[C@H]3[C@@H](O)C[C@@]21C", "Potency": "inactive"}
{"smiles": "CCCC(C)CO", "note": "(stereo not given)", "Potency": "inactive"}
{"smiles": "NCC1CCCC(CN)C1", "note": "(stereo not given)", "Potency": "inactive"}
{"smiles": "CC(C)c1cccc(O)c1", "Potency": "inactive"}
{"smiles": "Nc1nnnn1-c1ccccc1", "Potency": "inactive"}
{"smiles": "C=CCCCCCCCCO", "Potency": "inactive"}
{"smiles": "CCCCC(CC)C(=O)OCCOCCOCCOC(=O)C(CC)CCCC", "note": "(stereo not given)", "Potency": "inactive"}
{"smiles": "COS(=O)(=O)O", "Potency": "inactive"}
{"smiles": "O=P(O)(O)O", "Potency": "inactive"}
{"smiles": "Cc1cccc(C)c1NC(=O)CN1CCCCCC1", "Potency": "inactive"}
{"smiles": "O=C1CC2(CCCC2)CC(=O)N1CCCCN1CCN(c2ncccn2)CC1", "Potency": "inactive"}
{"smiles": "COc1ccc2cc3[n+](cc2c1OC)CCc1cc2c(cc1-3)OCO2", "Potency": "inactive"}
{"smiles": "CN(C)CCCNCCCN", "Potency": "inactive"}
{"smiles": "C/C(=N\\O)[C@@H](C)NCC(C)(C)CN[C@H](C)/C(C)=N/O", "Potency": "inactive"}
{"smiles": "O=C(O[C@@H]1Cc2c(O)cc(O)cc2O[C@@H]1c1cc(O)c(O)c(O)c1)c1cc(O)c(O)c(O)c1", "Potency": "inactive"}
{"smiles": "C1CCCNCCC1", "Potency": "inactive"}
{"smiles": "OC1OC[C@@H](O)[C@H](O)[C@H]1O", "note": "(stereo not given in full)", "Potency": "inactive"}
{"smiles": "CC(C)(CCC(=O)O)C(=O)O", "Potency": "inactive"}
{"smiles": "CN1Cc2c(N)cccc2C(c2ccccc2)C1", "note": "(stereo not given)", "Potency": "inactive"}
{"smiles": "COc1cc(/C=C/C(N)=O)cc(OC)c1OC", "Potency": "inactive"}
{"smiles": "CCOCOCC", "Potency": "inactive"}
